We go through 102 compounds from PubChem BioAssay AID686978 (National Center for Advancing Translational Sciences (NCATS), 2013).

SMILES strings stand for the structures. Among all 420,000 compounds or so, about 64,000 (15%) were called active. Another 27% or so got no clear call; they are omitted. Calls come from the whole dose curve; as a rule, active = well fitted inhibition curve with a large enough effect; inconclusive = small, poorly fitted or top-dose-only effect; inactive = flat fitted curve, though single readings scatter. A selection follows. A call without a number means that no potency is given here.
Potency is the fitted concentration of half-maximal effect.

The assay in a line: qHTS for Inhibitors of human tyrosyl-DNA phosphodiesterase 1 (TDP1): qHTS in cells in absence of CPT. Note: nearly all actives have a fitted effect of over 55% in size. The conditions noted are these: DT40 Tdp1-/- hTDP1 cells, no CPT, ATP luminescence, 48 h; activity change, negative = growth inhibition: at 46.2 µM (top of the series). The essentials:
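A cellular qHTS used chicken DT40 cells lacking endogenous Tdp1 but carrying stably transfected human TDP1. Compounds were applied without camptothecin, and cell growth kinetics were judged by ATP-dependent luminescence after ≥48 hr.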
Turning to `CN(C)c1ccc(CNC(=O)CN2C(=O)COc3ccc(S(=O)(=O)N4CCCC4)cc32)cc1`, the Potency entry is “inactive”. As for `CCOC(=O)Cc1csc(NC(=O)COc2ccc3c(C)cc(=O)oc3c2)n1`, the entry is “inactive”. As for `CN(C(=O)Nc1ccc(Cl)cc1)n1cnc2ccccc2c1=O`, the entry is “inactive”; as for `CCOC(=O)N1CCN(Cc2nnc(-c3ccccc3Cl)o2)CC1`, “inactive”. To `CC1CCN(S(=O)(=O)c2ccc3c(c2)N(CC(=O)NCCc2ccccc2)C(=O)CO3)CC1` belongs 20.6 µM (active). Consider `COc1ccccc1NC(=O)C1=C(C)Nc2nc3ccccc3n2C1c1cccs1` (configuration not stated), for which the Potency is 3.26 µM (active). As for `COC(=O)c1ccc(CSc2nc3cc(Cl)ccc3o2)cc1`, the entry is “inactive”; as for `CCCc1nnc(NC(=O)c2cccs2)s1`, “inactive”; as for `COc1ccc(OC)c(NC(=O)c2ccc3c(c2)C(=O)N(c2ccc(OC(C)=O)cc2)C3=O)c1`, “inactive”.

Turning to `CS(=O)(=O)N1CCc2cc(C(=O)Nc3ccccc3)ccc21`, the Potency entry is “inactive”.

`COc1ccc(CCNC(=O)COC(=O)c2ccc[nH]c2=O)cc1`: the Potency entry is “inactive”. To `COc1cccc(C2C(C(=O)Nc3ccc(C)cc3C)=C(C)Nc3c(C(=O)Nc4ccccc4)cnn32)c1` (configuration not stated) belongs “inactive”.

For `CN(CCC#N)c1ncnc2scc(-c3ccccc3)c12`, the Potency was 14.6 µM (active). In the case of `Cc1ccc(C(=O)OCC(=O)NCc2ccc3c(c2)OCO3)s1`, the Potency result is “inactive”. With `CCN(CC)CCNS(=O)(=O)c1ccc(/C=C/C(=O)O)cc1`, the Potency entry was “inactive”. As for `Cc1ccc(Cl)cc1NC(=O)C(C)n1nnc2sc(-c3ccccc3)cc2c1=O` (configuration not stated), the entry is “inactive”; as for `CC(=O)C1C(c2ccc(Cl)cc2)c2c(n[nH]c2C)CC1(C)O` (configuration not stated), “inactive”; as for `O=C(c1ccco1)N1CCN(C(=O)c2cc(-c3ccccc3F)no2)CC1`, “inactive”. Regarding `Nc1c(C(=O)OCC(=O)Nc2ccc(OC(F)F)cc2)[nH]c(=O)[nH]c1=O`, the Potency result was “inactive”. As for `CCN1CCN(Cc2nc3c(c(=O)n(C)c(=O)n3C)n2CC(=O)c2ccccc2)CC1`, the entry is “inactive”; as for `COC(=O)Nc1ncc(CN2CCCCC2)s1`, “inactive”. To `CC(C)(C)c1ccc(C(=O)NCCC(=O)NCc2ccco2)cc1` belongs “inactive”. As for `COc1ccc(-c2nc3scc(CCNS(=O)(=O)c4cc(F)ccc4OC)n3n2)cc1OC`, the figure is 20.6 µM (active); as for `CCOC(=O)C1=C(c2ccc(OC)cc2)C(=O)c2ccccc2C1=O`, 1.46 µM (active).

In the case of `CCc1ccc2c(c1)cc(CN(C(=S)Nc1ccccc1Cl)C1CC1)c1nnnn12`, the Potency entry was “inactive”.

In the case of `CCCc1cc(=O)[nH]c(SCC(=O)Nc2ccc(S(=O)(=O)N3CCCC3)cc2)n1`, the Potency entry is “inactive”.

Regarding `Cc1cccc(CCNC(=O)c2ccc3c(c2)nc2n3CCC(C)C2)c1` (configuration not stated), the Potency was 18.4 µM (active). On to `Cn1c(CC(=O)Nc2ccccc2)nnc1SCC(=O)c1ccccc1`, for which the Potency result was “inactive”.

Consider `CCCC(=O)n1nc(NCc2ccc(OC)cc2)nc1NCc1ccc(OC)cc1`, for which the Potency result is “inactive”. With `CCC(=O)Nc1cccc(NC(=O)CSc2nnc(-c3ccc(NS(C)(=O)=O)cc3)n2C)c1`, the Potency result is “inactive”. As for `O=C(CSc1ccsc1[N+](=O)[O-])N1CCCCC1`, the entry is “inactive”. Consider `CCC(=O)Nc1ccc(C(=O)Nc2cc(C)on2)cc1`, for which the Potency result is “inactive”.

With `NC1=CC(=O)C(=O)c2cccnc21`, the Potency was 3.66 µM (active).

Turning to `CCc1nc(Nc2ccc(NC(C)=O)cc2)c2oc3ccccc3c2n1`, the Potency entry was “inactive”. Regarding `O=C(Nc1ccnn1C1CCN(Cc2cccc(OCCO)c2)CC1)C1CCCC1`, the Potency entry is “inactive”. To `O=C(COc1cccnc1[N+](=O)[O-])Nc1ccc(Cl)cc1F` belongs “inactive”; to `COc1ccc(/C=C2\SC(=S)N(CCC(=O)Nc3ccccn3)C2=O)cc1OC`, “inactive”; to `Cn1ccnc1-c1nnn(-c2ccc(F)cc2)n1`, “inactive”. For the compound `CCOC(=O)c1ccccc1NC(=O)CCc1c(C)nc2c(c1C)c(=O)n(C)c(=O)n2C`, the Potency result was “inactive”. To `COc1ccc(-c2ccc(CCC(=O)O)n2-c2ccc(O)cc2)cc1` belongs “inactive”. Consider `CCN1CCN(C2CCCCC2NS(=O)(=O)c2ccc(Cl)cc2)CC1` (configuration not stated), for which the Potency result is “inactive”. Regarding `CCc1ccc(-c2nn(-c3ccccc3C)cc2C(=O)N2CCN(C3CCS(=O)(=O)C3)CC2)cc1` (configuration not stated), the Potency entry is “inactive”. Take `Cc1cc(C)c2nc(N3CCC(C(=O)NCCN4CCOCC4)CC3)sc2c1`: the Potency result is “inactive”.

`CC(C)c1ccc(/C=C/C(=O)NCCCN2CCOCC2)cc1`: the Potency is 20.6 µM (active). As for `Cc1cc(C)c2nc(NC(=O)C3CCCO3)sc2c1` (configuration not stated), the entry is “inactive”; as for `CC(=O)Nc1ccc(Nc2nc3c(S(=O)(=O)c4ccc(C)c(C)c4)nnn3c3ccccc23)cc1`, “inactive”; as for `Cc1ccc(CN2CCN(Cc3cccc(C)n3)CC2CCO)cc1` (configuration not stated), “inactive”. To `O=C(COC(=O)c1cc(S(=O)(=O)N2CCCCC2)ccc1Cl)NCc1ccco1` belongs “inactive”; to `Cc1c(NC(=O)Nc2ccccc2Cl)sc(=S)n1C`, “inactive”.

As for `Cc1cc(NC(=O)c2cccc(Cl)c2)ccc1-c1cc2ccccc2oc1=O`, the Potency was 23.1 µM (active). On to `COC(=O)c1cccc(N(CC(=O)NCC2CCCO2)C(=O)CCC(=O)Nc2cc(C)on2)c1` (configuration not stated), for which the Potency result is “inactive”.

For the compound `CC(=O)c1sc(NC(=O)c2cccc3ccccc23)nc1C`, the Potency result was “inactive”. In the case of `Cc1ccc(NC(=O)c2cc(S(=O)(=O)NCCC3=CCCCC3)ccc2F)cc1C`, the Potency is 25.9 µM (active). In the case of `Nc1c(N(CCO)C(=O)C2CCCCC2)c(=O)[nH]c(=O)n1Cc1ccccc1`, the Potency result is “inactive”. Take `COc1ccc(CCNC(=O)c2cc3cccc4c3n2CC(C)S4)c(OC)c1OC` (configuration not stated): the Potency is 11.6 µM (active). To `CCOC(=O)C(=O)Nc1nc(-c2ccccc2)c(CC)s1` belongs “inactive”; to `COC(=O)c1cn(CC(=O)NCc2cccs2)c2ccccc12`, “inactive”. To `Clc1ccc(CSc2nnc(/C=C/c3ccccc3)o2)c(Cl)c1` belongs “inactive”; to `CC(=O)Nc1ccc(NS(=O)(=O)c2ccc3c(c2)NC(=O)CC(=O)N3)cc1`, “inactive”; to `Cc1cc(C)n(-c2ccc(C(=O)O)cc2[N+](=O)[O-])n1`, “inactive”. For the compound `Clc1ccc(C[n+]2cc(-c3ccc(Cl)cc3)n3c2CCC3)cc1`, the Potency is 5.8 µM (active). As for `COC(=O)C[C@H]1C[C@@H]2c3cc(NC(=O)Nc4ccccc4)ccc3O[C@@H]2[C@@H](CO)O1`, the Potency result is “inactive”.

In the case of `CCC(=O)Nc1ccc(C(=O)Nc2cccc(OC)c2)cc1`, the Potency result is “inactive”. For the compound `CN(CC(=O)Nc1c(Cl)cccc1Cl)C(=O)CNC(=O)C1CCCCC1`, the Potency result was “inactive”. As for `CCOC(=O)Cc1csc(NC(NC(=O)OCC)(C(F)(F)F)C(F)(F)F)n1`, the entry is “inactive”. For the compound `CC(=O)c1c(C)n(-c2ccc(C)cc2)c2ccc(O)cc12`, the Potency entry was “inactive”. For `O=C(c1ccc(Cl)cc1)n1nc(-c2cccnc2)nc1NCc1ccc(F)cc1`, the Potency entry was “inactive”. To `CCCS(=O)(=O)N1CCCC(C(=O)NCCN2CCCCC2C)C1` (configuration not stated) belongs “inactive”; to `c1ccc2c(c1)CCc1snnc1-2`, “inactive”.

Turning to `O=C(CCCCCNC(=O)c1ccccc1)N/N=C/c1ccccc1`, the Potency result is “inactive”. Take `COc1ccc(-c2nnn(CC(=O)N(CCO)C(C(=O)NC3CCCC3)c3ccc(F)cc3)n2)cc1` (configuration not stated): the Potency result is “inactive”. In the case of `Oc1c(C(c2cccs2)N2CCN(c3ccc(F)cc3)CC2)sc2ncnn12` (configuration not stated), the Potency result is “inactive”.

`COc1ccccc1N1CCN(CC(=O)NC(=O)NCc2ccco2)CC1`: the Potency entry is “inactive”.

With `COc1ccc(S(=O)(=O)NC(C)C(=O)NCc2ccncc2)cc1Cl` (configuration not stated), the Potency result was “inactive”.

In the case of `COc1ccc(CN2CCCC(C(=O)c3ccc(Cl)cc3)C2)cc1Cn1cncn1` (configuration not stated), the Potency is 18.4 µM (active). To `CC1C(=O)C(C)C(c2ccc(O)cc2)NC1c1ccc(O)cc1` (configuration not stated) belongs “inactive”; to `Cc1cccc(-n2cnc(C(=O)NNC(=S)Nc3ccccc3)c2)n1`, 23.1 µM (active); to `COc1ccc(OC)c(C2N(c3ccccn3)C(=O)C3CCCN32)c1` (configuration not stated), “inactive”. As for `COc1ccc(/C=N/NC(=O)c2ccc3c(c2)OCCO3)c(OC)c1`, the entry is “inactive”; as for `O=C(OCC(=O)N1CCc2ccccc21)C1CCCN1S(=O)(=O)c1ccc(Cl)cc1` (configuration not stated), “inactive”. As for `Cc1ccc2cccc(O)c2[n+]1[O-]`, the entry is “inactive”; as for `Cc1nn(C(C)CC(=O)O)c(C)c1C` (configuration not stated), “inactive”. `CCCNC(=O)C(CC)n1nc(CC)n2c(cc3oc(C)cc32)c1=O` (configuration not stated): the Potency was 20.6 µM (active). For the compound `O=C(CSC1=NCCS1)Nc1nc(-c2ccccc2)cs1`, the Potency entry was “inactive”. As to `CCC1(CC)C(=O)C2=C3C1[C@H](C(=O)OC)C=C(C(=O)OC)C[C@H]3[C@H]1C(=O)N(Cc3ccccc3)C(=O)[C@H]1[C@H]2C` (some centres not stated), the Potency is 16.4 µM (active). Consider `Cn1c(=O)c2c(n3c4ccccc4nc13)NC(=O)CC2c1cccc(Cl)c1` (configuration not stated), for which the Potency result was “inactive”. Regarding `O=C(C1CCCN(S(=O)(=O)c2cccc3nonc23)C1)N1CCN(c2ccccc2F)CC1` (configuration not stated), the Potency is 18.4 µM (active). With `CCC1(CC)NC(=O)N(Cc2nc3ccccc3s2)C1=O`, the Potency result is “inactive”.

On to `NC(=O)Nc1ccc(/C=C/c2ccnc3ccccc23)cc1`, for which the Potency is 12.6 µM (active). On to `COc1ccc2nc(N3CCCC(O)C3)c(C#N)cc2c1` (configuration not stated), for which the Potency result is “inactive”. To `CC(C)=CCC/C(C)=C/C(=O)O` belongs “inactive”; to `O=C(Nc1ccc2c(c1)[C@@H]1C[C@@H](CC(=O)N3CCCCC3)O[C@@H](CO)[C@@H]1O2)NC1CCCCC1`, “inactive”; to `CCOc1ccc(NC(=O)CCS(=O)(=O)c2ccc3c(c2)CCCN3C(=O)CC)cc1`, “inactive”. As for `COc1ccc(CN2CCNC(=O)C2CC(=O)NCc2cn[nH]c2-c2ccccc2)c(F)c1` (configuration not stated), the entry is “inactive”; as for `CC(Cc1ccccc1)C(=O)N(C)Cc1ccccc1` (configuration not stated), “inactive”; as for `Cc1ccccc1-c1nnc(SCC(=O)NCc2ccc3c(c2)OCO3)n1C`, “inactive”. Take `COCCCNC(=O)/C(C#N)=C/c1c(N2CCCCCC2)nc2ccccn2c1=O`: the Potency entry was “inactive”. As for `Cc1nnc(SCC(=O)Nc2ncc3c(n2)CC(C)(C)CC3=O)s1`, the entry is “inactive”; as for `Cc1oc(-c2ccccc2)nc1Cn1c(SCc2cccc(C(F)(F)F)c2)nc2cccnc21`, 25.9 µM (active); as for `CCC1C(=O)NCCN1C(=O)c1ccc2nc(Cc3ccc(OC)cc3)oc2c1` (configuration not stated), “inactive”.

With `O=S(=O)(c1ccccc1)N1CCC(c2ccccc2)CC1`, the Potency result was “inactive”.

With `O=C(O)COc1nsnc1N1CCOCC1`, the Potency result was “inactive”.
